# JMJD2A Tudor = JMJD2A Tudor domain (human) inhibition | Potency, µM (series often up to 114 µM), inactives show at the top dose activity change, negative = inhibition, hits mostly inhibitors | AID 504339 | AlphaScreen JMJD2A-Tudor / H3K4me3 peptide binding | O75164 | 390,000 tested, 4.4% active; note: % is set by controls: 0 for no effect and ±100 for the full control effect; nearly all actives have a fitted effect of over 50% in size
# Target sequence (O75164 whole entry, looked up, the tested form may be a part): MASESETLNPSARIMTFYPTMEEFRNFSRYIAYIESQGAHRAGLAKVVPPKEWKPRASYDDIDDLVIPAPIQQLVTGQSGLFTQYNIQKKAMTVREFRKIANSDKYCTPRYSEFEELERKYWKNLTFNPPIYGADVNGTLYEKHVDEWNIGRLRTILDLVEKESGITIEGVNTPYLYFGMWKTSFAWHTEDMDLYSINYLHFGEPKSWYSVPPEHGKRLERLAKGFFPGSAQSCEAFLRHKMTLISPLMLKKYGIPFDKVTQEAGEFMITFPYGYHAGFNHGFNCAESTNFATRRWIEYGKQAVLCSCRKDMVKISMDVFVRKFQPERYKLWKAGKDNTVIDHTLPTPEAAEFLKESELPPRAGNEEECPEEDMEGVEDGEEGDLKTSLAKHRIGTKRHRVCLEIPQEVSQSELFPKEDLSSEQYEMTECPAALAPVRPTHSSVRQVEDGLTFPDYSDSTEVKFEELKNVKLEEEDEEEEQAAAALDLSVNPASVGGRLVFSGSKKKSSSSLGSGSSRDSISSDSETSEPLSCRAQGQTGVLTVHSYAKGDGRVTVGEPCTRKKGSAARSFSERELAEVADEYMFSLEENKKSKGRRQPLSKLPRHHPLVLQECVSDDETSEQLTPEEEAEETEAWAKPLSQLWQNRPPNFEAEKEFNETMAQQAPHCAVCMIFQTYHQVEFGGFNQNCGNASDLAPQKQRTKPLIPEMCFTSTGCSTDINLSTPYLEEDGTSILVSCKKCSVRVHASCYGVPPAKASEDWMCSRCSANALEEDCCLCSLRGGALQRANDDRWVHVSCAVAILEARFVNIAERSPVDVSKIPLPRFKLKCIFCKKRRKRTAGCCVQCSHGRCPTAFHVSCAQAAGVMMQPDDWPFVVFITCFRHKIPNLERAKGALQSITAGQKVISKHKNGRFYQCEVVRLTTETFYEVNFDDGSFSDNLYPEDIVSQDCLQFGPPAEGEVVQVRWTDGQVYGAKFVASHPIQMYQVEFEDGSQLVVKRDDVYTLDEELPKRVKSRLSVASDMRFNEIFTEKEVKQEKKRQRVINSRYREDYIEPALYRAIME
# HP1b binding inh = HP1-beta chromodomain-methylated histone interaction inhibition | P83916 | AID 540317 | AlphaScreen HP1-beta / biotin-H3K9me3 peptide binding | 390,000 tested, 0.56% active | Potency, µM (titrated, usually from 114 µM), for inactives: top-dose activity change, negative = inhibition, usual class: inhibitors; note: nearly all actives have a fitted effect of over 70% in size
#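 Compound inhibition of the preformed complex between 50 nM HP1-beta and 50 nM biotinylated H3K9me3 peptide was read by AlphaScreen. Buffer was PBS pH 7.4 with 0.01% Tween-20. Incubations ran 30 min at room temperature, with 10 ug/mL donor/acceptor beads.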
# L3MBTL1 block = inhibitors of human L3MBTL1; Q9Y468; AID 485360; 230,000 tested, 0.66% active; AlphaScreen L3MBTL1–H3K9me1 peptide binding; Potency, µM (doses to about 57.1 µM), for inactives: top-dose activity, negative = inhibition, usual class: inhibitors; note: % is set by controls: 0 for no effect and ±100 for the full control effect; nearly all actives have a fitted effect of over 60% in size
#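 AlphaScreen proximity signal between nickel-chelate acceptor and streptavidin donor beads (final 10 ug/mL) reports binding of 50 nM L3MBTL1 to 75 nM biotin-H3 K9me1 peptide; complex incubated with compounds 30 min at room temperature; cefsulodin titration as control.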
# G9a inh = inhibitors of human histone lysine methyltransferase G9a; Q96KQ7; G9a H3K9 monomethylation, AlphaScreen, 2 h; Potency, µM (top dose mostly 102 µM), for inactives: top-dose activity, negative = inhibition, most hits filed as inhibitors; 350,000 tested, 8.8% active; note: % is set by controls: 0 for no effect and ±100 for the full control effect; nearly all actives have a fitted effect of over 75% in size
#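 Quantitative HTS format: methyltransferase activity on a biotin-tagged H3K9 peptide is measured by AlphaScreen, using a rabbit anti-monomethyl-H3K9 antibody with streptavidin donor and anti-IgG acceptor beads. Final levels are 20 nM enzyme, 500 nM peptide, 20 uM SAM; 2 h RT.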
# Sfp inh = Sfp phosphopantetheinyl transferase inhibition. 310,000 tested, 3.5% active. AID 1490. Biochemical Sfp PPTase activity, qHTS. Q9F4F7. Potency, µM, without a hit: largest response in the series, negative = inhibition, most hits filed as inhibitors;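 note: the enzyme is Sfp with the accession as filed and its product quenches rhodamine fluorescence; 0% = enzyme reaction without inhibitor and -100% = no enzyme wells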
#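 After 15 min at room temperature with compound, 15 nM Sfp received 5 uM rhodamine-CoA plus 12.5 uM BHQ-2-ybbR (50 mM Hepes pH 7.6, 10 mM MgCl2). Rate came from the fluorescence difference over 30 min, ex 525/em 598 nm.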
# BAZ2B block = inhibitors of human BAZ2B bromodomain | AlphaScreen BAZ2B-H3K14Ac peptide displacement | AID 504333 | Potency, µM (top dose mostly 114 µM), for inactives: at the highest dose activity change, negative = inhibition, most hits filed as inhibitors | 360,000 tested, 4.4% active; note: % is set by controls: 0 for no effect and ±100 for the full control effect; nearly all actives have a fitted effect of over 60% in size
#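 BAZ2B (50 nM) with biotin-H3(5-23)K14Ac peptide (50 nM) in PBS pH 7.4, 0.01% Tween-20, preformed 30 min, then compound 30 min at room temperature; top concentration 110uM. AlphaScreen streptavidin donor/nickel chelate acceptor beads (10 ug/mL final), 20 min dark, signal read.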
# * marks the source's active call; other numbers are inactive results; ? = inconclusive; . = not tested or not shown; [ ] = another dose, or the depositor's remark. Rows were chosen to be rich in hits. Some 12% of all compounds tested hit in one or more screens of this group. Calls come from the whole dose curve; as a rule, active = well fitted curve in the direction sought with a large enough effect; inconclusive = small, poorly fitted or top-dose-only effect, or another doubt; inactive = no such curve, though single readings can be large; an effect the other way counts as inactive or inconclusive. Potency is the fitted concentration of half-maximal effect.
SMILES,JMJD2A Tudor,HP1b binding inh,L3MBTL1 block,G9a inh,Sfp inh,BAZ2B block
Clc1ccc(C(CCN2CCCC2)Cc2ccccc2)cc1 (stereo not given),3.98µM*,?,.,10µM*,-24.4%,50.1µM*
COc1ccc(/C=C(\C#N)c2nc(-c3cc(Cl)ccc3OC)cs2)cc1,-11.8%,34.9%,.,-34.9%[59 µM],.,6.0%
C/C(=C\c1ccccc1)CN1CCC(C(=O)N2CCC(C)CC2)CC1,-0.8%[11.4 µM],-29.7%,-1.4%,10µM*,-10.0%,?
COc1cc(C(=O)NC(C)c2ccc(-n3ccnc3)cc2)cc(OC)c1C (stereo not given),79.4µM*,-4.9%,.,3.55µM*,5.5%,50.1µM*
CC1CCC(C(C)C)C2=C1C(C#N)(C#N)C(C#N)(C#N)C(c1ccccc1)N2 (stereo not given),?,?,-5.8%,7.08µM*,?,?
CCOC(=O)c1sc(NC(=O)CCC(=O)O)nc1C,-11.3%,-17.6%,13.6%,-4.9%,13.7%,0.7%
Fc1ccc(-n2cc(-c3ccccc3)c3c(N4CCOCC4)ncnc32)cc1,-30.4%,48.0%,-27.6%,-45.6%,-14.4%,?
OC(CNCCNc1ncccc1C(F)(F)F)COc1ccc(F)cc1 (stereo not given),4.3%,11.1%,7.3%,13.2%,10.5%,-0.5%
Cn1c2ccccc2c(=O)c2ccc(C#CC3(O)CCCCC3)cc21,32.4%,147.0%,28.8%,79.4µM*,11.0%,17.3%
CCOc1ccc(CCNC(=O)CCc2cn(Cc3ccc(F)cc3)c3ccccc23)cc1,-24.2%,-2.4%,.,-4.9%[59 µM],.,-37.5%
Cc1ccnc(NS(=O)(=O)c2ccc(NC(=O)c3cc(-c4ccccc4)nc4ccccc34)cc2)n1,-19.2%,2.5%,-7.7%,?,21.3%,-20.7%
O=S(=O)(Nc1ccc2c(c1)nc1n2CCN(Cc2ccccc2)C1)c1ccccc1,-33.1%,11.9%,-19.6%,?,-10.7%,20.2%
C=CCN1C(=O)c2ccc(C(=O)OCC(=O)N(CC)c3c(N)n(Cc4ccccc4)c(=O)[nH]c3=O)cc2C1=O,-5.0%,27.2%,.,.,.,.
CCOC(=O)C1=CN(CC)S(=O)(=O)NC1c1ccc(C(F)(F)F)cc1 (stereo not given),0.7%,36.3%,4.8%,.,.,.
CC1(C)CC(=O)C2=C(C1)OC(N)=C([N+](=O)[O-])C2c1ccc(F)cc1 (stereo not given),-4.9%,23.2%,-3.3%,4.3%[59 µM],16.1%,-9.2%
CCC1(c2ccccc2)NC(=O)NC1=O (stereo not given),.,.,.,.,-9.5%,.
COc1ccc(OC)c(NC(=O)Nc2ccccc2C)c1,-20.1%,5.9%,.,9.5%[2.33 µM],15.1%,-21.0%
CCOCCc1nn2c(=O)cc(COC(=O)c3ccc(NC(=O)C4CCCCC4)cc3)nc2s1,-31.5%,29.7%,.,3.0%[59 µM],.,-7.1%
O=C(CSc1nncs1)Nc1ccc(N2CCCCC2)cc1,-18.8%,26.1%,-1.8%,?,.,-28.2%
O=C(O)c1ccc(-n2c(-c3ccccc3)n[nH]c2=S)cc1,28.2µM*,33.6%,-2.5%,?,79.4µM*,-2.9%
O=C1CC(Cc2ccccc2)C(=O)N1CCCn1ccnc1 (stereo not given),.,.,3.9%,?,?,50.1µM*
CC(C)c1nnc(NC(=O)c2sc3ccccc3c2Cl)s1,8.7%,-8.7%,-0.7%,44.7µM*,6.9%,0.0%
COc1ccc(/C=C2\SC(=O)N(CCC(=O)Nc3ccccc3)C2=O)cc1OC,-9.7%,20.4%,9.6%,?,-5.4%,3.6%
CN(C)c1ccc(/C=[N+](\[O-])C(C)(C)/C=N/O)cc1,50.1µM*,20.2%,-3.6%,?,2.6%,-3.8%
Cc1ccc(NC(=O)CN2C(=O)S/C(=C\c3cccn3C)C2=O)cc1,-2.6%,21.5%,-8.0%,18.5%,-20.2%,-3.5%
SMILES,JMJD2A Tudor,HP1b binding inh,L3MBTL1 block,G9a inh,Sfp inh,BAZ2B block
O=C(NNC(=O)C12CC3CC(CC(C3)C1)C2)c1ccncc1,6.3%,14.0%,.,39.8µM*,-7.1%,-9.8%
CCc1noc(-c2ccc(N(C)Cc3ccc(OC)cc3)c([N+](=O)[O-])c2)n1,-11.6%,11.6%,.,-27.9%[59 µM],.,-1.8%
COc1cccc(CN2CCN(C(=O)c3cccc4ccccc34)CC2)c1OC,3.98µM*,20µM*,.,?,?,56.2µM*
O=C(/C=C/c1ccco1)c1ccc(O)cc1,.,.,.,?,22.4µM*,?
COc1ccc(N2CCN(CC(=O)NC(=O)NCc3ccco3)CC2)cc1,?,5.1%,-28.2%,31.6µM*,13.3%,-7.1%
COc1ccc(N=NC2=C(O)CC(C)(C)CC2=O)c(OC)c1,-33.6%,-19.3%,-21.5%,28.2µM*,10.2%,?
CCOC(=O)C1=C(c2ccccc2)NC(SC)=C(C#N)C1c1ccco1 (stereo not given),?,40.1%,5.1%,44.7µM*,-0.3%,-32.5%
CCN(CC)CCN(C(=O)c1ccc2c(c1)CCCC2)c1nc2ccc(F)cc2s1,-35.2%,15.3%,.,50.1µM*,-27.8%,.
O=C(COc1ccc(Cl)cc1)N1N=C(c2cccs2)CC1c1ccco1 (stereo not given),-15.5%,58.5%,.,.,.,.
Cc1ccc2[nH]c(=O)c(CN(Cc3ccc4c(c3)OCO4)Cc3nnnn3Cc3ccco3)cc2c1,-32.1%,1.4%,-12.4%,?,-8.5%,-24.6%
O=C(O)c1ccc(Br)cn1,5.62µM*,5.1%,.,22.4µM*,?,22.4µM*
CC(C)NCC(=O)Nc1c2c(nc3ccccc13)CCC2,22.4µM*,-1.3%,-0.3%,17.8µM*,?,50.1µM*
Cc1cc2cc(CN(Cc3nnnn3C3CCCCC3)CC3CCCO3)c(=O)[nH]c2cc1C (stereo not given),-28.3%,9.7%,7.6%,?,50.1µM*,-29.7%
Cc1ccc(S(=O)(=O)N2CCOCC2)cc1NC(=O)c1cc(-c2ccccn2)nc2ccccc12,-4.4%[11.4 µM],6.4%,1.9%,.,0.4%,-15.0%
O=C(O)CSc1c2c(nc3cc(C(=O)N4CCOCC4)ccc13)CCCC2,39.8µM*,14.8%,-1.3%,33.8%[0.501 µM],50.1µM*,70.8µM*
CCN(c1ccccc1)S(=O)(=O)c1ccc(OC)c(NC(=O)Cc2ccccc2OC)c1,2.0%,31.9%,-6.9%,-16.6%[12.7 µM],.,11.6%
CC(O)CNCCCCOc1ccc(OCc2ccccc2)cc1 (stereo not given),-22.1%,12.0%,-10.1%,14.5%[59 µM],1.2%,?
COc1ccc(NC(=O)CSc2nnc(-c3ccccc3C)n2N)cc1,0.7%,49.1%,1.9%,50.1µM*,-13.8%,-2.2%
Cc1cccc(-n2c(C)cc(/C=C3\NC(=O)NC3=O)c2C)c1,-27.4%,-3.0%,-23.2%,44.7µM*,-20.4%,?
O=C(CSc1nc2c([nH]c3ccccc32)c(=O)n1-c1ccc(F)cc1)NCC1CCCO1 (stereo not given),-5.2%,24.8%[57 µM],.,-0.3%[59 µM],.,4.3%
O=C(c1ccc(Cl)cc1)[C@@H]1[C@@H]2C(=O)N(c3cccc4ccccc34)C(=O)[C@@H]2C2c3ccccc3C=NN21 (stereo not given in full),?,0.4%,-15.3%,20µM*,-10.7%,-5.8%
Clc1cccc(C2Nc3cccc4cccc(c34)N2)c1Cl,50.1µM*,?,-3.6%[2.29 µM],23.8%[0.501 µM],0.0%,39.8µM*
